Sfp PPTase inh – qHTS Assay for Inhibitors of Bacillus subtilis Sfp phosphopantetheinyl transferase (PPTase). 4'-phosphopantetheinyl transferase ffp (Bacillus subtilis), Q9F4F7. Biochemical Sfp PPTase activity, qHTS. Potency, µM, hits mostly inhibitors. 3.5% of 310,000 active;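 also: the enzyme is Sfp with the accession as filed and its product quenches rhodamine fluorescence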
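After 15 min at room temperature with compound, 15 nM Sfp received 5 uM rhodamine-CoA plus 12.5 uM BHQ-2-ybbR (50 mM Hepes pH 7.6, 10 mM MgCl2). Rate came from the fluorescence difference over 30 min, ex 525/em 598 nm.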
VDR inh – Inhibitors of the vitamin D receptor (VDR): qHTS. Vitamin D3 receptor (Homo sapiens), P11473. VDR-SRC2-3 peptide fluorescence polarization, 2 h. Potency, µM, hits mostly inhibitors. 0.93% of 400,000 active. AID 504847, 2011
Target sequence (P11473 whole entry, looked up): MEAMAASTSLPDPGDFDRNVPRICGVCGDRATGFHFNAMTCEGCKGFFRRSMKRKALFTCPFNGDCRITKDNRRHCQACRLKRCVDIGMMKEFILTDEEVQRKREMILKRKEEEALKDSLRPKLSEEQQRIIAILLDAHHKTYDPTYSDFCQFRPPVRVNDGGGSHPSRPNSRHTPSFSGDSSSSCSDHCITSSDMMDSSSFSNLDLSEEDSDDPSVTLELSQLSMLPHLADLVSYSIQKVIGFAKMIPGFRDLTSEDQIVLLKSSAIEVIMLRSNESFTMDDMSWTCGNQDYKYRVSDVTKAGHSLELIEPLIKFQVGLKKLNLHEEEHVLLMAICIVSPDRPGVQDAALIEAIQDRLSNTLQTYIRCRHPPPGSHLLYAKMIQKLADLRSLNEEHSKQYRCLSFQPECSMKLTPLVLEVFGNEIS
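Measured by FP: displacement of SRC2-3 coactivator peptide from VDR by library compounds, following a two-hour ambient incubation.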
PLK1 PBD block – qHTS for Inhibitors of PLK1-PDB (polo-like kinase 1 - polo-box domain): Primary Screen. Potency, µM, usual class: inhibitors. 2.8% of 360,000 active. Plk1 PBD binding of FITC phosphopeptide, fluorescence polarization. Serine/threonine-protein kinase PLK1 (Homo sapiens), P53350; also: series mostly up to about 57 µM; nearly all actives have a fitted effect of over 65% in size
mIDH1 inhibitor – qHTS for Inhibitors of mutant isocitrate dehydrogenase 1 (IDH1): qHTS | 0.093% of 390,000 active | IDH1-R132H enzyme, NADPH consumption, diaphorase/resazurin fluorescence | Isocitrate dehydrogenase [NADP] cytoplasmic (Homo sapiens), O75874 | Potency, µM (doses to about 76.6 µM), usual class: inhibitors; also: nearly all actives have a fitted effect of over 65% in size
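IDH1-R132H (0.5 ug/mL dispensed) in pH 7.5 Tris buffer was preincubated 30 min with compound, then given a substrate mix of 0.016 mM NADPH and 2 mM alpha-KG for 80 min at room temperature; remaining NADPH was read by diaphorase/resazurin fluorescence.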
TrxR1 substrate – qHTS Assay for Substrates of Mammalian Selenoprotein Thioredoxin Reductase 1 (TrxR1): qHTS | purified TrxR1 substrate turnover, NADPH consumption readout | AID 588456, 2011 | Potency, µM (series often up to 114 µM) | 0.01% of 390,000 active | Thioredoxin reductase 1, cytoplasmic (Rattus norvegicus), O89049; also: nearly all actives have a fitted effect of over 50% in size
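Rat TrxR1, dispensed at 90 nM, was prereduced with 400 uM NADPH (final) for 5 min at ~22 deg C, then incubated with compound 15 min before 400 uM selenite. A first-read NADPH fluorescence drop versus no-compound background flagged substrates.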
rTrxR1 inhibitor – qHTS Assay for Inhibitors of Mammalian Selenoprotein Thioredoxin Reductase 1 (TrxR1): qHTS; Thioredoxin reductase 1, cytoplasmic (Rattus norvegicus), O89049; recombinant rTrxR1, NADPH fluorescence consumption, selenite substrate; Potency, µM (doses to about 114 µM), hits mostly inhibitors; 1% of 390,000 active; AID 588453, 2011; also: nearly all actives have a fitted effect of over 65% in size
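Rat TrxR1 (90 nM in the dispensed reagent) was pre-reduced with 400 uM NADPH for 5 min at room temperature, then incubated with compound for 15 min. After 400 uM selenite was added, NADPH fluorescence (Ex 340/Em 450 nm) was followed for 8 min.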
Of the large screens only hits and unclear results are named; the others gave an inactive call; ! = a repeat was not active. A selection: hits, their analogues and other compounds. The true share with any hit is near 5.2%. Calls follow the shape of the dose curve; as a rule, active = well fitted curve in the direction sought with a large enough effect; inconclusive = small, poorly fitted or top-dose-only effect, or another doubt; inactive = no such curve, though single readings can be large; an effect the other way counts as inactive or inconclusive.

CCOC(=O)c1[nH]c2c(c1Cc1ccccc1)C(=O)CC(c1ccc(C(C)(C)C)cc1)C2 (configuration not stated)	none (no result: Sfp PPTase inh, PLK1 PBD block)
COC(=O)[C@]1(Cc2ccccc2)N[C@H](CN(C)C(=O)c2ccc(F)cc2)[C@@H]2C(=O)N(Cc3ccccc3)C(=O)[C@@H]21	none (no result: Sfp PPTase inh)
CC(NC(=O)CCc1ccccc1)c1ccc2c(c1)OCO2 (configuration not stated)	none
Cc1ccc(C(=O)/C=C/N(C)C)o1	none
Cc1cccc(C(=O)O)c1NC(=O)Cc1cccc2ccccc12	none
O=C1Nc2cc(C(=O)N3CCOCC3)ccc2S/C1=C\c1ccccc1	none
Cc1ccc(/C=C2\SC(=S)N(CCCC(=O)Nc3ccccc3C(=O)O)C2=O)cc1	VDR inh inconclusive, PLK1 PBD block 19µM
COC(=O)c1ccc(CSc2nc3scc(-c4cccs4)c3c(=O)[nH]2)o1	Sfp PPTase inh 56µM, PLK1 PBD block inconclusive, rTrxR1 inhibitor inconclusive
Cc1sc2nc(-c3cccnc3)[nH]c(=O)c2c1-c1ccccc1	Sfp PPTase inh 45µM, PLK1 PBD block 12µM
Cc1cc(C)cc(NC(=S)NCc2ccc(S(N)(=O)=O)cc2)c1	PLK1 PBD block inconclusive
COc1ccc(C)c2sc(NC(=O)c3ccc(S(=O)(=O)N(C)C)cc3)nc12	none (no result: Sfp PPTase inh, PLK1 PBD block)
CCCCOc1cccc(NC(=O)c2cccc(C(=O)Nc3cccc(OCCCC)c3)c2)c1	none (no result: Sfp PPTase inh, PLK1 PBD block)
c1ccc2c(c1)nnn2Cc1nnc2sc(-c3ccc4c(c3)OCCO4)nn12	Sfp PPTase inh 18µM, PLK1 PBD block 11µM
Cc1nn(-c2ccccn2)c2nc(-c3cccs3)cc(C(=O)NCc3ccco3)c12	Sfp PPTase inh inconclusive
O=C1CC(c2ccc(O)cc2)Oc2cc(O)cc(O)c21 (configuration not stated)	none
COC(=O)c1cc2oc(C)cc2n1Cc1ccc(C)cc1	none (no result: Sfp PPTase inh, PLK1 PBD block)
CCOC(=O)C(NC(=O)CC)(Nc1ccc(S(=O)(=O)Nc2onc(C)c2C)cc1)C(F)(F)F (configuration not stated)	PLK1 PBD block 27µM
Nc1c(C(=O)Nc2ccc(Br)cc2)sc2nc(-c3ccco3)ccc12	Sfp PPTase inh 10µM
O=C(CN1CCCCCC1)Nc1ccc(Br)cc1	none
CCCCN(CC)S(=O)(=O)c1ccc(C(=O)N(CCCN(C)C)c2nc3cc(C)cc(C)c3s2)cc1	Sfp PPTase inh 50.1µM
CC(C(=O)Nc1ccccc1C(F)(F)F)n1nc(-c2ccccc2)c2c(c1=O)CCCC2 (configuration not stated)	none (no result: Sfp PPTase inh, PLK1 PBD block)
CCOC(=O)C1CCN(Cc2cc(=O)oc3cc(C)c(Cl)cc23)CC1	VDR inh inconclusive, PLK1 PBD block 27µM
O=C(OCc1nnc(-c2ccc(Br)cc2)o1)c1ccco1	none
O=C(OCC(=O)N1CCCCCC1)c1ccc(Cl)c(S(=O)(=O)N2CCCC2)c1	VDR inh inconclusive, PLK1 PBD block 10.6µM
CC(C)(C)NC(=O)NC(=O)COC(=O)COc1ccc(Cl)cc1Cl	VDR inh inconclusive, PLK1 PBD block 11.9µM
CCC(C)(C)n1nnnc1C(c1ccc2ncccc2c1)N1CCN(c2ccc(O)cc2)CC1 (configuration not stated)	Sfp PPTase inh 20µM
COC(=O)C1CCN(C(=O)c2cc(-c3ccco3)nc3ccccc23)CC1	PLK1 PBD block 30µM (no result: Sfp PPTase inh)
CN(C)c1ncc(C2=C(Cl)C(=O)C(N3CCCC3)=C(Cl)C2=O)s1	VDR inh 28.2µM, PLK1 PBD block 7.52µM, rTrxR1 inhibitor 2.51µM (no result: Sfp PPTase inh)
N#Cc1ccccc1NC(=O)CSc1nc(-c2ccccc2)cc(C(F)(F)F)c1C#N	none (no result: Sfp PPTase inh, PLK1 PBD block)

Compound activity deposited in PubChem BioAssay by National Center for Advancing Translational Sciences (NCATS).
